Records with an inconclusive call do not appear. The source made the active and inactive calls. How the source made its calls: active means hit-call score of the fitted dose curve at least 0.9, where 1 is the maximum; inconclusive means response in the unintended direction; inactive means score below 0.9.

Experimental findings from PubChem BioAssay (EPA / NIEHS) are described below.

Glucocorticoid receptor (Homo sapiens), sequence (P04150 whole entry, looked up): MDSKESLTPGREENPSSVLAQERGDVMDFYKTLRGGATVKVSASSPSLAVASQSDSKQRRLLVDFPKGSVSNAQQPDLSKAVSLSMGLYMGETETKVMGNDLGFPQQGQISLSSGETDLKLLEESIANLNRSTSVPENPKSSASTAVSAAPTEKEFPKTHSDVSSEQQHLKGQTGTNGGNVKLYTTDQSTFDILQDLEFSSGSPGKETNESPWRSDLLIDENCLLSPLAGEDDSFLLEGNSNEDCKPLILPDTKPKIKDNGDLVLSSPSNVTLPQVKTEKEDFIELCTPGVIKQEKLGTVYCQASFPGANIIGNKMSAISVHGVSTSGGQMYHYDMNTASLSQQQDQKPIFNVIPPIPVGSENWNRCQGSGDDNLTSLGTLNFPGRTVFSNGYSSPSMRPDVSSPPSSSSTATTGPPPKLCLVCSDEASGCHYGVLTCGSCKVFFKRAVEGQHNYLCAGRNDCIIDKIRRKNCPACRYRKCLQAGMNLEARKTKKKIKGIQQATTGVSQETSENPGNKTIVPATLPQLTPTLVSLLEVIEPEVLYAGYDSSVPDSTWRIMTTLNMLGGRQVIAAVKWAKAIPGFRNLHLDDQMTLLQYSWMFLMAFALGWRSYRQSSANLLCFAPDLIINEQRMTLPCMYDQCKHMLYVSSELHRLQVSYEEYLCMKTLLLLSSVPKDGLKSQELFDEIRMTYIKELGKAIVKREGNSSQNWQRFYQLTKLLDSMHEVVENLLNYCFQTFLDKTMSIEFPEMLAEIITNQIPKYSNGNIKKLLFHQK

In this test the target is Glucocorticoid receptor (Homo sapiens) (UniProt P04150). In words: NVS_NR_hGR: NovaScreen (NVS) Nuclear Receptor Binding Assay for human Glucocorticoid Receptor (GR) (AID 2283363). The protocol:
NVS_NR_hGR is a biochemical, single-readout assay that uses extracted gene-proteins in a cell-free assay. Measurements were taken 16 hours after chemical dosing in a 96-well plate.NVS_NR_hGR is one of one assay component(s) measured or calculated from the NVS_NR_hGR assay. It is designed to make measurements of radioligand binding, a form of binding reporter, as detected with scintillation counting signals by Filter-based radiodetection technology.Data from the assay component NVS_NR_hGR was analyzed into 1 assay endpoint. This assay endpoint, NVS_NR_hGR, was analyzed in the positive analysis fitting direction relative to DMSO as the negative control and baseline of activity. Using a type of binding reporter, loss-of-signal activity can be used to understand changes in the binding as they relate to the gene NR3C1. Furthermore, this assay endpoint can be referred to as a primary readout, because the performed assay has only produced 1 assay endpoint. To generalize the intended target to other relatable targets, this assay endpoint is annotated to the nuclear receptor intended target family, where the subfamily is steroidal.
Binding assays used specific radioligands (tritiated, iodinated) with non-radioactive competitive displacement ligands in agonist or antagonist protocols (as indicated) and various reference compounds and inhibitors to titrate specific binding to receptors and transporters. Most enzyme assays (CYPs, kinases, phosphatases, proteases, HDACs) used recombinant protein and specific substrates (fluorescence mostly, some colorimetric and radioactive) and inhibitors, followed by a biochemical separation of substrate and product. All assays for the biochemical HTS were initially run in duplicate at a single concentration (10 uM for CYP450 assays and 25 uM for all others). […] Each assay was run with positive and negative controls, and concurrent controls on every plate. The follow-up (secondary) screen tested active chemical-pairs in concentration series, as well as a few additional assays not tested in the primary screen, some selected negative inactives, and several cases re-run in the concentration series for confirmatory purposes.
For orientation: AC50 means the concentration at which the activity in the assay is half-maximal. As to `CCCCCCCCCCCCCCCC[N+](C)(C)CC`, the AC50 is 2.81 µM (active).
Still for that read-out and setting: the value for `CC(C)c1ccc2c(C(C)C)cc(C(C)C)c(S(=O)(=O)O)c2c1` was 10.9 µM (active); that for `C#CC1(O)CC[C@H]2[C@@H]3CCC4=CCCC[C@@H]4[C@H]3CC[C@@]21C` (stereo partly specified) was 5.07 µM (active); that for `O=C(Nc1ccccc1SSc1ccccc1NC(=O)c1ccccc1)c1ccccc1` was 11.3 µM (active).
On to `CCCCCCCCCCCCCOP(=O)(O)O`, for which the AC50 was 10.4 µM (active).
On the same count and under the same terms, the value for `O=S(=O)(O)c1ccccc1C=Cc1ccc(-c2ccc(C=Cc3ccccc3S(=O)(=O)O)cc2)cc1` was 3.61 µM (active).
As for `O=C1CCCC1`, the result was inactive.
On the same count and under the same terms, with `c1ccc2c(c1)ccc1cc3c(ccc4ccccc43)cc12` the entry was “inactive”.
`Oc1ccc(Cl)cc1Cc1cc(Cl)ccc1O`: the concentration at half-maximal activity (AC50) was 2.65 µM (active).
With `CCCCCCCC[N+](C)(CCCCCCCC)CCCCCCCC`, the call was inactive.
For the compound `CCN(CCC#N)c1ccc(N=Nc2c(Cl)cc([N+](=O)[O-])cc2Cl)cc1`, the AC50 was 25 µM (active).
